{"source": "PubChem BioAssay AID504832", "about": "(National Center for Advancing Translational Sciences (NCATS), 2011)", "note": "Hit rate of the full screen: of about 310,000 compounds, about 18,000 (5.8%) were called active. About 22% were inconclusive and are not listed. Calls come from the whole dose curve; as a rule, active = well fitted inhibition curve with a large enough effect; inconclusive = small, poorly fitted or top-dose-only effect, or another doubt; inactive = no such curve, though single readings can be large or run the other way. The list comes from a sample in which actives are over-represented; it also holds similar structures and randomly drawn compounds. A call without a number means that no potency is given here. Potency is the fitted concentration of half-maximal effect."}
{"test": "Primary qHTS for delayed death inhibitors of the malarial parasite plastid, 48 hour incubation", "settings": "P. falciparum luciferase growth in erythrocytes; series mostly up to 28.7 µM", "text": "The goal of this screen is to discover new antimalarial compounds that act by inhibiting the development of the apicoplast in the malarial parasite Plasmodium falciparum. The biochemical processes that make this organelle essential for erythrocytic stage parasites are not well understood. However, antibiotics such as azithromycin and tetracycline, which target the apicoplast translational machinery, have a potent antimalarial effect.\nWe have developed a cell-based assay that measures parasite growth based on the expression of an integrated copy of a firefly luciferase reporter. To detect small molecules that cause this \"delayed death\" phenotype, erythrocytes infected with the luciferase-expressing parasites were incubated with compounds for either one or two generations, corresponding to 48 and 96 hours, respectively. Compounds that inhibit parasite growth in the second generation, but not the first, should be enriched in antimalarials that target the apicoplast. Growth inhibition is detected by a decrease in luciferase activity.\nAssay Provider: David Fidock and Eric Ekland, Columbia University\nKeywords: NIH Roadmap, MLPCN, MLI, MLSMR, qHTS, NCGC, qHTS, malaria, luciferase, viability\nFour microliters of culture medium (RPMI 1640 with 0.5% w/v Albumax (GIBCO), 24 mM sodium bicarbonate and 10 ug/mL gentamycin) were dispensed by a Multi-drop Combi into white solid 1536-well plates (Grenier) and 23 nL compound was added by a pin tool. Four microliters of infected erythrocytes (2% hematocrit, 0.1% parasitemia final concentration) in culture medium were dispensed and the plates incubated for 48 hours at 37 C in 5% CO2. Two microliters of luciferase detection reagent was added and luminescence was detected by a ViewLux (PerkinElmer) reader."}
{"smiles": "CC(C)c1ccc(Nc2ncccc2C#N)cc1", "Potency": "inactive"}
{"smiles": "Cc1ncoc1C(=O)NCCC(c1ccccc1)c1ccccc1", "Potency": "inactive"}
{"smiles": "CCC(C(=O)NCc1ccc(OC)cc1)n1nc(C)n2c(cc3occc32)c1=O", "note": "(configuration not stated)", "Potency": "inactive"}
{"smiles": "Cc1ccc2nc(SCC(=O)N3CCN(c4ccccc4)CC3)nc(=O)n2c1", "Potency": "inactive"}
{"smiles": "COC(=O)C1=C(C)N(C)C(C)=C(C(=O)OC)C1c1cccc(Br)c1", "Potency": "8.28 µM (active)"}
{"smiles": "CSc1ncccc1C(=O)Nc1ccc(C)cn1", "Potency": "inactive"}
{"smiles": "O=C(COC(=O)CNC(=O)C1CCCCC1)Nc1cccc(F)c1", "Potency": "inactive"}
{"smiles": "CC(C)(C)NC(=O)NC(=O)COC(=O)C1c2ccccc2Oc2ccccc21", "Potency": "inactive"}
{"smiles": "Cc1cccc2sc(N(CCCN(C)C)C(=O)CCS(=O)(=O)c3ccccc3)nc12", "Potency": "inactive"}
{"smiles": "O=C(CCNC(=O)c1ccc([N+](=O)[O-])cc1)NC1CCCCC1", "Potency": "inactive"}
{"smiles": "C=C(C)COc1ccc(-c2n[nH]c(C)c2-c2ccccc2OC)c(O)c1", "Potency": "8.28 µM (active)"}
{"smiles": "CCN1C(=O)[C@H]2[C@@H](c3ccc(-c4ccc(OC)cc4)cc3)N[C@@](Cc3ccccc3)(C(=O)OC)[C@H]2C1=O", "Potency": "9.28 µM (active)"}
{"smiles": "CCOC(=O)CSc1nnc(NC(=O)C2CC(=O)N(c3ccc(F)cc3)C2)s1", "note": "(configuration not stated)", "Potency": "inactive"}
{"smiles": "COC(=O)C1=C(c2ccc(Cl)c(C(F)(F)F)c2)C[C@@H]2CC[C@H]1N2C(=O)NC1CC1", "Potency": "14.7 µM (active)"}
{"smiles": "COc1ccc(C/C(N)=N/OC(=O)c2ccco2)cc1OC", "Potency": "inactive"}
{"smiles": "O=S(=O)(c1ccc(Cl)s1)N1CCC2(CC1)OCCO2", "Potency": "inactive"}
{"smiles": "Cc1cc(CN(C)C(=O)c2cc(COc3ccc(C)c(C)c3)on2)n[nH]1", "Potency": "inactive"}
{"smiles": "O=C(CNC(=O)c1ccccc1)Oc1ccc([N+](=O)[O-])cc1", "Potency": "inactive"}
{"smiles": "CC1CCN(S(=O)(=O)c2ccc(S(=O)(=O)NCc3ccco3)cc2)CC1", "Potency": "inactive"}
{"smiles": "O=C(O)C1CCCCC1C(=O)N1CCN(S(=O)(=O)c2ccc(F)cc2)CC1", "note": "(configuration not stated)", "Potency": "inactive"}
{"smiles": "CS(=O)(=O)Nc1ccc(C2=NN(S(C)(=O)=O)C(c3cccs3)C2)cc1", "note": "(configuration not stated)", "Potency": "inactive"}
{"smiles": "Cc1ccccc1N1CC(C(=O)Nc2ccc3c(c2)OCO3)CC1=O", "note": "(configuration not stated)", "Potency": "inactive"}
{"smiles": "CN1CCN(C(=S)SCC(=O)Nc2ccc(Cl)cc2C(=O)c2ccccc2)CC1", "Potency": "inactive"}
{"smiles": "Cc1ccc(S(=O)(=O)N2CCC(C(=O)N[C@@H](C)C(=O)NCc3ccco3)CC2)cc1", "Potency": "inactive"}
{"smiles": "Cc1ccccc1OCC(=O)Nc1ccc2c(c1)ncn2C", "Potency": "inactive"}
{"smiles": "COC(=O)[C@]1(C)CCC[C@@]2(C)C3CC[C@]4(OC(C)=O)C[C@@]3(CCC21)CC4=NO", "note": "(some centres not stated)", "Potency": "inactive"}
{"smiles": "Cc1cc(NC(C)C)n2c(nc3ccccc32)c1C#N", "Potency": "inactive"}
{"smiles": "CCc1ccc(-c2cc3c(=O)n(CC(=O)NCCCN4CCN(Cc5ccccc5)CC4)nc(C)n3n2)cc1", "Potency": "inactive"}
{"smiles": "O=S(=O)(Nc1cc(Cl)ccc1N1CCOCC1)c1ccccc1Cl", "Potency": "13.1 µM (active)"}
{"smiles": "CCOC(=O)c1c(-c2ccccc2)oc2cc(Br)c(O)c(C=O)c12", "Potency": "9.28 µM (active)"}
{"smiles": "Cc1ccc2c(c1)N(CC(=O)N1CCC(O)CC1)C(=O)CO2", "Potency": "inactive"}
{"smiles": "COc1cc(C(=O)NCC(=O)NCCSc2ccc(Br)cc2)cc(OC)c1OC", "Potency": "inactive"}
{"smiles": "Cc1ccccc1CSCCNC(=O)c1ccc(N(C)S(=O)(=O)c2ccccc2)cc1", "Potency": "inactive"}
{"smiles": "COc1cc(NC(=O)N2CCOCC2)cc(OC)c1", "Potency": "inactive"}
{"smiles": "COc1cccc2sc(N(CCCN(C)C)C(=O)C(c3ccccc3)c3ccccc3)nc12", "Potency": "13.1 µM (active)"}
{"smiles": "Nc1ccc(Nc2cc(O)c3ncccc3c2)cc1", "Potency": "10.4 µM (active)"}
{"smiles": "C#CCOCCOCCOCCNc1nc(N2CCN(C(=O)[C@H](C(C)C)n3cc(CCO)nn3)CC2)nc(N2CCN(C(=O)[C@H]([C@@H](C)CC)n3cc(CCCN=C(N)N)nn3)CC2)n1", "Potency": "inactive"}
{"smiles": "COc1ccc(C2CC(c3ccccc3)=NN2C(=O)COC(=O)COc2ccccc2)cc1", "note": "(configuration not stated)", "Potency": "inactive"}
{"smiles": "CCOC(=O)c1ccc(NC(=O)CSc2ncccn2)cc1", "Potency": "inactive"}
{"smiles": "O=C(O)C1CC=C(Cl)CC1C(=O)NCc1ccccc1", "note": "(configuration not stated)", "Potency": "inactive"}
{"smiles": "COc1ccc(C(=O)ON=C2c3ccccc3-c3ccccc32)cc1OC", "Potency": "inactive"}
{"smiles": "Cc1cc(C)cc(N(CC(=O)NC2CCCC2)C(=O)CCC(=O)Nc2cc(C)on2)c1", "Potency": "inactive"}
{"smiles": "O=C(COC(=O)C1CCN(S(=O)(=O)c2ccc3c(c2)OCCO3)CC1)Nc1ccccc1OC(F)F", "Potency": "inactive"}
{"smiles": "COC(=O)c1ccc(CSc2ccc3nnc(-c4ccccc4)n3n2)o1", "Potency": "10.4 µM (active)"}
{"smiles": "CCOC(=O)C1CCN(S(=O)(=O)c2ccc3c(c2)N(C(C)=O)CCO3)CC1", "Potency": "inactive"}
{"smiles": "COc1cc(C2C(C(=O)c3ccc(C)o3)=C(O)C(=O)N2CCc2ccccc2)ccc1O", "note": "(configuration not stated)", "Potency": "inactive"}
{"smiles": "Cc1c(C=O)n(C)n(-c2ccccc2)c1=O", "Potency": "inactive"}
{"smiles": "CC(C)(CNC(=O)CNC(=O)C1CCCCC1)N1CCOCC1", "Potency": "inactive"}
{"smiles": "O=C(Cn1nnc(-c2ccccc2)n1)NC(=O)NC1CCCC1", "Potency": "inactive"}
{"smiles": "CCC(=O)c1ccc(OC(=O)/C=C/c2cc(OC)c(OC)c(OC)c2)cc1", "Potency": "inactive"}
{"smiles": "CCOC(=O)c1ccc(-c2ccc(C(=O)Nc3cccnc3)o2)cc1", "Potency": "2.62 µM (active)"}
{"smiles": "CN(CCc1ccccc1)c1ccc([N+](=O)[O-])cn1", "Potency": "inactive"}
{"smiles": "Cc1ccc2c(c1)N(CC(=O)N1CCC(C)CC1)C(=O)c1cccnc1O2", "Potency": "inactive"}
{"smiles": "O=C(Oc1ccc2c(c1)CCC2)N1CCOCC1", "Potency": "inactive"}
{"smiles": "O=C(Nc1cn(-c2ccccc2)nc1-c1ccccc1)c1ccccc1", "Potency": "inactive"}
{"smiles": "O=C(CN1CCCCCC1)Nc1ccc(Br)cc1[N+](=O)[O-]", "Potency": "inactive"}
{"smiles": "COc1cccc(CNC(=O)CCCC(=O)Nc2cccc([N+](=O)[O-])c2)c1", "Potency": "inactive"}
{"smiles": "CCOC(=O)N1CCN(C(c2cccnc2)c2ccc3cccnc3c2O)CC1", "note": "(configuration not stated)", "Potency": "11.7 µM (active)"}
{"smiles": "Cc1cc(C)c(CN2CCN(C(=O)Cn3ccc(NC(=O)OCc4ccccc4)nc3=O)CC2)c(C)c1", "Potency": "inactive"}
{"smiles": "CCC1(C)NC(=O)N(CC(=O)N2CCN(c3cccc(Cl)c3)CC2)C1=O", "note": "(configuration not stated)", "Potency": "inactive"}
{"smiles": "CC(=O)c1nc2ccccc2n1Cc1ccccc1", "activity change, negative = inhibition": "18.9% [at 0.00184 µM] (inactive)"}
{"smiles": "O=[N+]([O-])c1ccc(NC(=S)N2CCN(c3ccccn3)CC2)cc1", "Potency": "inactive"}
{"smiles": "COc1ccc(CNC(=O)C(c2ccc(O)cc2)N(Cc2ccco2)C(=O)c2snc(C(N)=O)c2N)cc1", "note": "(configuration not stated)", "Potency": "13.1 µM (active)"}
{"smiles": "CC(C)(C)c1ccc(CN2C(=O)CN=C(c3ccccc3)c3ccccc32)cc1", "Potency": "2.08 µM (active)"}
{"smiles": "Cc1ccc(C(=O)Nc2ccn(C)n2)cc1", "Potency": "inactive"}
{"smiles": "CCc1noc(C)c1C(=O)N1CCN(S(=O)(=O)c2cccc(C(F)(F)F)c2)CC1", "Potency": "inactive"}
{"smiles": "Cc1ccc(-c2nn(-c3ccccc3)cc2C(=O)NC2CCC(O)CC2)cc1", "note": "(configuration not stated)", "Potency": "inactive"}
